# From PubChem BioAssay AID588342 (National Center for Advancing Translational Sciences (NCATS), 2011)
# Screen size: about 360,000 compounds; about 25,000 (6.9%) were called active. About 9% were inconclusive and are not listed. The call rests on the fitted dose curve; in most records, active means well fitted inhibition curve with a large enough effect; inconclusive means small, poorly fitted or top-dose-only effect; inactive means flat fitted curve, though single readings scatter. For the sample, actives were picked, then their nearest neighbours and some compounds at random.
# Target: Luciferin 4-monooxygenase (Photinus pyralis) (UniProt P08659)
# Sequence (P08659 whole entry, looked up): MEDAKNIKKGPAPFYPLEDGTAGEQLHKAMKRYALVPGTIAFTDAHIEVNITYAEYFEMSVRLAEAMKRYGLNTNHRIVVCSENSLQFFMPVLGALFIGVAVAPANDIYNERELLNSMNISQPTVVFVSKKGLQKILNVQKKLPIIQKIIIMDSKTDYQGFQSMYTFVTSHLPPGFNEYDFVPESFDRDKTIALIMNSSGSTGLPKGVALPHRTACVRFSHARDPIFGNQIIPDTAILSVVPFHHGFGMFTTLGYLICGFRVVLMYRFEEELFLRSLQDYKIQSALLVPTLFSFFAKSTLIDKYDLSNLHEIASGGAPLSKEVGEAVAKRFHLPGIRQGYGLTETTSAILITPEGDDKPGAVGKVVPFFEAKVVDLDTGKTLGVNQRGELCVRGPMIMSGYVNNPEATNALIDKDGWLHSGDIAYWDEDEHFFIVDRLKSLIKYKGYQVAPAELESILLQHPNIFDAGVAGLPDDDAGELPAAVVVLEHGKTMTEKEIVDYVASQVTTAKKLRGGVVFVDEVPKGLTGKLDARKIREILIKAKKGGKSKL
# Assay: qHTS profiling assay for firefly luciferase inhibitor/activator using purifed enzyme and Km concentrations of substrates (counterscreen for miR-21 project); further: nearly all actives have a fitted effect of over 55% in size;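 on activity change, negative = inhibition: plate controls were vehicle for no effect and reference inhibitor for full effect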
# Conditions: purified FLuc, luminescence inhibition; series mostly up to 57.5 µM; activity change, negative = inhibition: at the top concentration
# In short: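 Biochemical qHTS of compounds, final roughly 60 µM downward over six points, against 10 nM purified firefly luciferase using Km concentrations of substrates (10 uM D-luciferin, 10 uM ATP) in Tris acetate pH 7.5 buffer; luminescence output.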
# Potency means the concentration at half of the fitted maximal effect.
Compound,"activity change, negative = inhibition",Potency
CCOC(=O)C1CCCN(Cc2nc(N)nc(Nc3ccc(C)cc3)n2)C1 (stereo unspecified),2.54% (inactive),–
Cc1ccc(CCCOC(=O)C[N+]2(C)CCCC2)cc1,4.94% (inactive),–
COc1ccccc1CNC(=O)c1ccc(NC(=O)N2CC(C)Sc3ccccc32)cc1 (stereo unspecified),-13.1% (inactive),–
COc1ccccc1CNC(=O)c1ccc(CS(=O)c2ccccc2Cl)o1 (stereo unspecified),6.69% (inactive),–
CN1CCN(C(=O)/C(=C\c2ccc3c(c2)OCO3)NC(=O)c2cccs2)CC1,0.0977% (inactive),–
Cc1ccccc1NC(=O)Cn1c(=O)n(Cc2ccco2)c(=O)c2ccc(C(=O)NC3CCCC3)cc21,-0.556% (inactive),–
Cc1ccc(NC(=O)c2ccc(Oc3ncccn3)cc2)cc1,–,15.1 µM (active)
O=C(CN(c1cc(C(F)(F)F)ccc1Cl)S(=O)(=O)c1ccccc1)NCc1cccnc1,7.62% (inactive),–
CCOC(=O)N1CCN(S(=O)(=O)c2ccc3c(c2)C(C)C(=O)N3)CC1 (stereo unspecified),2.28% (inactive),–
O=C(COC(=O)c1ccccc1Cl)NC1CCCCCCC1,–,12 µM (active)
O=C(Nc1ccccc1C(=O)Nc1ccncc1)c1ccc([N+](=O)[O-])cc1,–,19 µM (active)
CN(C)S(=O)(=O)c1cccc(NC(=O)COC(=O)c2cc(=O)[nH]c(=O)[nH]2)c1,1.02% (inactive),–
CCCC(=O)Nc1cccc(NC(=S)NC(=O)C(C)Oc2ccc(Cl)cc2Cl)c1 (stereo unspecified),0.164% (inactive),–
Cc1nn(CC(=O)N/N=C/c2ccc(F)cc2)c(C)c1[N+](=O)[O-],-0.587% (inactive),–
Cc1ccccc1Nc1nc(N)nc(CSc2ccccc2)n1,–,2.13 µM (active)
O=C(NCC(=O)N(c1ccccc1)C(C(=O)NCC1CCCO1)c1ccccc1)c1cccs1 (stereo unspecified),1.75% (inactive),–
N#C/C(=C(/O)Cc1cccc2ccccc12)c1nc2ccccc2s1,0.936% (inactive),–
COc1ccc2[nH]cc(/C=C(/C#N)S(=O)(=O)c3ccccc3)c2c1,-2.16% (inactive),–
CCN(C(=O)Cn1cnc2sc(C)c(S(=O)(=O)N3CCN(c4ncccn4)CC3)c2c1=O)c1ccccc1F,3.77% (inactive),–
Cc1ccc(O)c(NC(=O)COc2cc(C)ccc2C)c1,-4.48% (inactive),–
COc1ccc(-c2cc3nc(C)c(CCC(=O)NC(C)CCc4ccco4)c(C)n3n2)c(OC)c1 (stereo unspecified),1.35% (inactive),–
C[C@@H]1NC(=O)[C@@]2(C)[C@@H](c3ccccc3)[C@H]3COc4ccccc4[C@@H]3N2C1=O,3% (inactive),–

Compound,"activity change, negative = inhibition",Potency
COc1cccc(OCc2cc(/C=N/NC(=O)c3nc(Cl)c(Cl)c(N)c3Cl)ccc2OC)c1,-11.1% (inactive),–
Cc1cc(C)cc(NC(=O)NC2CCCCCCC2)c1,–,10.7 µM (active)
Cc1ccc(C2C=C(c3ccc(Cl)cc3)Nc3nc(NC(=O)CCC(=O)O)nn32)cc1 (stereo unspecified),-0.821% (inactive),–
CC(=O)C1(C)N(O)C(C)(C)C(c2cccs2)=[N+]1[O-] (stereo unspecified),–,0.301 µM (active)
CCn1nnnc1SCC(=O)c1ccc(C)cc1C,–,6.75 µM (active)
CCOC(=O)C1CCCN(C(=O)Cn2ncc3c(C)n(Cc4ccc(F)cc4)c(C)c3c2=O)C1 (stereo unspecified),-11.5% (inactive),–
c1cc(-c2nn[nH]n2)ccc1CN1CCCCC1,-13.7% (inactive),–
CCOc1ccccc1N(C)C(=O)c1cc2c(s1)-c1ccccc1OC2,-17.2% (inactive),–
Cc1ccc(C)c(N2CCN(CCCNC(=O)Nc3ccc(Cl)cc3)CC2)c1,1.01% (inactive),–
CC(C)CC(=O)Nc1ccc(Cc2ccncc2)cc1,-0.47% (inactive),–
CC(NC(=O)c1cccc(S(=O)(=O)N2CCc3ccccc3C2)c1)c1ccco1 (stereo unspecified),2.97% (inactive),–
O=C(O)c1ccc(NS(=O)(=O)c2ccc3c(c2)C(=O)c2cc(S(=O)(=O)Nc4ccc(C(=O)O)cc4)ccc2-3)cc1,–,23.9 µM (active)
Cc1cccc(NC(=O)c2ccc(F)c(S(=O)(=O)N(C)C3CCCCC3)c2)c1,-7.46% (inactive),–
Nc1cccc(-c2cc(-c3ccccc3)nc(-c3cccc(N)c3)n2)c1,1.65% (inactive),–
Cc1ccc2nc(N3CCN(c4cccc(Cl)c4)CC3)c3nnnn3c2c1,-5.21% (inactive),–
O=c1[nH]n(-c2ccc([N+](=O)[O-])cc2)c(=O)c2ccccc12,-4.92% (inactive),–
CN(C)S(=O)(=O)c1cccc(NC(=S)N/N=C/C(=O)c2ccccc2)c1,-12.4% (inactive),–
O=C(OCC(=O)c1c[nH]c2ccccc12)c1cccc(O)c1,–,9.53 µM (active)
COC(=O)c1cccc(NC(=O)c2cccc(N3C(=O)CCC3=O)c2)c1,-12.1% (inactive),–
Cn1c(CC(=O)Nc2ccccc2)nnc1SCC(=O)c1ccccc1,1.04% (inactive),–
CN(CCOc1ccccc1)C(=O)c1cc(COc2c(F)cccc2F)on1,-13.6% (inactive),–
O=C(CCN1C(=O)/C(=C/c2cccs2)SC1=S)NNC(=O)c1cccc(O)c1,-7.67% (inactive),–

Compound,"activity change, negative = inhibition",Potency
CC(=O)Nc1ccc(S(=O)(=O)N2CCN(c3ccccc3)CC2)cc1,-1.03% (inactive),–
O=C(CSc1nnc(SCc2ccc(Cl)cc2)s1)N/N=C/c1ccccc1Cl,–,6.01 µM (active)
C=C1CCC(N(O)c2cc(C)on2)C(=C)CCC2C1CC2(C)C (stereo unspecified),-0.208% (inactive),–
c1ccc(-c2nnc(SCc3nc4ccccc4[nH]3)o2)cc1,1.85% (inactive),–
CCc1ccc(NC2Nc3cc(C)nn3S2)cc1 (stereo unspecified),–,4.78 µM (active)
O=C(Nc1ccccc1)N1CCN(C(=O)Nc2ccccc2)CC1,0.646% (inactive),–
CCOC(=O)[C@H]1[C@H]2COc3ccc(C)cc3[C@@H]2N2C(=O)CN(Cc3ccc(F)cc3)C(=O)[C@@]12C,0.429% (inactive),–
O=C(NCc1ccc2c(c1)CCN2C(=O)c1ccccc1)c1ccccc1,-4.72% (inactive),–
Cc1cc(C)cc(-n2ccnc2SCC(=O)Nc2nc3ccccc3s2)c1,-12.5% (inactive),–
CCc1nccn1S(=O)(=O)c1cc(Br)ccc1Br,-10.3% (inactive),–
CC(=O)c1ccc(N2Cc3ccccc3C2)cc1,–,10.7 µM (active)
Cc1ccc(OCC(=O)Nc2ccc(-c3nc4ncccc4o3)cc2)cc1,-2.22% [at 2.3 µM] (inactive),–
O=S(=O)(Nc1ccc(-c2ccc(N3CCOCC3)nn2)cc1)c1cc(Cl)ccc1Cl,–,23.9 µM (active)
O=C(Nc1ccc(S(=O)(=O)N2CCCCC2)cc1)C1CCN(C(=O)c2ccc(F)cc2)CC1,-0.175% (inactive),–
O=C(O)CCC(=O)Nc1ccc(OCC2CCCO2)cc1 (stereo unspecified),-11.2% (inactive),–
Cc1c(NC(=O)c2cc(-c3ccc(Cl)s3)nc3ccccc23)c(=O)n(-c2ccccc2)n1C,-19.2% (inactive),–
CCCCNC(=O)c1cc(-c2ccc(Cl)c(Cl)c2)on1,2.84% (inactive),–
Cc1ccc2c(N)c(C(=O)c3ccccc3)sc2n1,–,21.3 µM (active)
CCOc1ccc(NS(=O)(=O)c2ccc(Cl)c(C(=O)N(C)Cc3cccnc3)c2)cc1,4.21% (inactive),–
COc1ccc(C(=O)Nc2c(Cl)cc(Cl)cc2C(=O)N2CCC(C)CC2)cc1,1.11% (inactive),–
Cc1ccc2nc(-c3ccc(NC(=O)CN(C)S(=O)(=O)c4ccccc4)cc3)sc2c1,–,15.1 µM (active)
CCOc1ccccc1NC(=O)C1=C(C)Nc2ncnn2C1c1ccc(NC(C)=O)cc1 (stereo unspecified),-2.67% (inactive),–
